Some test systems named below: SR leukemia; RPMI-8226 leukemia; OVCAR-8 ovarian; OVCAR-5 ovarian; OVCAR-4 ovarian; SK-OV-3 ovarian; IGROV1 ovarian; OVCAR-3 ovarian; HS 578T breast; T-47D breast; BT-549 breast; MDA-MB-435 melanoma; SW-620 colon; MCF7 breast; HCT-116 colon; HCC-2998 colon; KM12 colon; NCI/ADR-RES ovarian.
What all share (assay): NCI-60 one-dose screen, 48 h (100 = growth as untreated, 0 = no growth, -100 = all killed)
Holding throughout (conditions): 10 µM unless noted

Molecules are shown by their SMILES. About 83,000 compounds went through this panel and 20% of them were active in at least one assay; those are over-represented in the sample as a whole.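 Step 1: grow cells in 96-well plates. Step 2: add test compound at a single concentration. Step 3: incubate 48 h. Step 4: record percent growth.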 A number with no mark means an inactive call. Active and inactive are the calls of the source. Rule for the calls: active = growth percent below 10; inactive = the rest.

Experimental findings from PubChem BioAssay (NCI) are described below.

In the case of `N#Cc1cnc2cc(OC[C@@H](O)CO)c(NC(=O)C3CCCC3)cc2c1Nc1ccc(OCc2cccc(F)c2)c(Cl)c1`, the growth is 13.4% in the experiment on SR leukemia; -13.5% (active) in the experiment with RPMI-8226 leukemia; -13.6% (active) in the experiment on OVCAR-8 ovarian; 86.1% with OVCAR-5 ovarian; -74.8% (active) with OVCAR-4 ovarian; 27% in the experiment on SK-OV-3 ovarian. For the same molecule, the growth in the experiment on IGROV1 ovarian was 4.22% (active); with OVCAR-3 ovarian, -82% (active); in the experiment on HS 578T breast, -32.2% (active); with T-47D breast it was -15.1% (active); in the experiment with BT-549 breast, -72.8% (active); in the experiment on MDA-MB-435 melanoma, 20.3%. Besides, the growth in the experiment on SW-620 colon is 15.8%; in the experiment with MCF7 breast, -68.1% (active); with HCT-116 colon, -32.2% (active); with HCC-2998 colon it was -65.2% (active); in the experiment with KM12 colon, 45%.
For `[B-][N+](CC)(CC)c1ccccc1`, the growth was 74.7% in the experiment with SR leukemia; 108% with RPMI-8226 leukemia; 112% in the experiment with OVCAR-8 ovarian; 86.9% in the experiment on OVCAR-5 ovarian; 103% in the experiment on OVCAR-4 ovarian; 109% in the experiment with SK-OV-3 ovarian. In addition, the growth is 112% in the experiment on IGROV1 ovarian; 112% in the experiment on OVCAR-3 ovarian; 120% in the experiment with HS 578T breast; 110% in the experiment on NCI/ADR-RES ovarian; 102% in the experiment on T-47D breast; 99.3% in the experiment on BT-549 breast. Further, the growth was 109% with SW-620 colon; 95.9% in the experiment on MCF7 breast; 100% in the experiment with HCT-116 colon; 105% with HCC-2998 colon; 105% in the experiment on KM12 colon.
Regarding `Cc1cccc(C)c1NCc1nc(-c2ccccc2)n[nH]1`, the growth in the experiment on SR leukemia was 102%; in the experiment on RPMI-8226 leukemia, 108%; in the experiment with OVCAR-8 ovarian it was 102%; with OVCAR-5 ovarian, 95.6%; in the experiment with OVCAR-4 ovarian, 102%; with SK-OV-3 ovarian, 93.7%. In addition, the growth is 94.6% in the experiment on IGROV1 ovarian; 113% with OVCAR-3 ovarian; 108% with HS 578T breast; 103% in the experiment on NCI/ADR-RES ovarian; 87.8% with T-47D breast; 94.8% in the experiment on BT-549 breast. Moreover, the growth is 101% in the experiment on MDA-MB-435 melanoma; 109% in the experiment on SW-620 colon; 88.2% in the experiment with MCF7 breast; 98.7% in the experiment on HCT-116 colon; 103% in the experiment with KM12 colon.
Turning to `C=C(C)[C@@H]1CC[C@]2(C(=O)N3CCN(C)CC3)CC[C@]3(C)[C@H](CC[C@@H]4[C@@]5(C)C/C(=C/c6ccc(C(F)(F)F)cc6)C(=O)C(C)(C)[C@@H]5CC[C@]43C)[C@@H]12`, the growth in the experiment with SR leukemia is 76.9%; in the experiment with RPMI-8226 leukemia, 86.1%; with OVCAR-8 ovarian it was 97.4%; in the experiment on OVCAR-5 ovarian it was 94.9%; in the experiment with OVCAR-4 ovarian it was 103%; in the experiment with SK-OV-3 ovarian it was 101%. In addition, the growth was 102% with IGROV1 ovarian; 103% in the experiment with OVCAR-3 ovarian; 99.4% in the experiment on HS 578T breast; 96.8% in the experiment with NCI/ADR-RES ovarian; 79.9% with T-47D breast; 102% in the experiment on BT-549 breast. Further, the growth in the experiment with MDA-MB-435 melanoma was 97.2%; with SW-620 colon, 99.5%; in the experiment with MCF7 breast, 87.5%; in the experiment on HCT-116 colon, 89.8%; in the experiment on HCC-2998 colon it was 107%; with KM12 colon, 97%.
`Clc1ccccc1-c1nc(Nc2nc3ccccc3s2)nc(C(Cl)(Cl)Cl)n1`: the growth is 79.6% in the experiment on SR leukemia; 10.1% in the experiment on RPMI-8226 leukemia; 68.6% in the experiment on OVCAR-8 ovarian; 74.3% with OVCAR-5 ovarian; 64.6% with OVCAR-4 ovarian; 56.8% with SK-OV-3 ovarian. Moreover, the growth in the experiment on IGROV1 ovarian is 54.3%; with OVCAR-3 ovarian, 4.03% (active); with HS 578T breast, 70%; in the experiment with NCI/ADR-RES ovarian, 50.6%; with T-47D breast, 38.7%; in the experiment with BT-549 breast, 84.2%. The growth is 49% in the experiment on MDA-MB-435 melanoma; 39.5% with SW-620 colon; 32.6% in the experiment with MCF7 breast; 19.1% in the experiment on HCT-116 colon; 54.1% in the experiment on HCC-2998 colon; 31.3% with KM12 colon.
On to `CC(C)(C)n1cc(-c2ccnc(NCCCNS(=O)(=O)c3ccc(Cl)cc3)c2)c(-c2cccc(F)c2)n1`, for which the growth in the experiment on SR leukemia is 32.9%; in the experiment on RPMI-8226 leukemia, 52.3%; in the experiment on OVCAR-8 ovarian it was 84.7%; in the experiment with OVCAR-5 ovarian it was 77.2%; with OVCAR-4 ovarian, 90%; with SK-OV-3 ovarian, 91.7%. Further, the growth was 69.5% in the experiment with IGROV1 ovarian; 84.2% with OVCAR-3 ovarian; 87.9% in the experiment on HS 578T breast; 73.5% with NCI/ADR-RES ovarian; 46.5% in the experiment with T-47D breast; 74.7% in the experiment with BT-549 breast. In addition, the growth with MDA-MB-435 melanoma was 85.6%; with SW-620 colon, 70.2%; in the experiment with MCF7 breast, 60.5%; in the experiment on HCT-116 colon, 51.9%; in the experiment on KM12 colon, 60.5%.
For the molecule `CC(=O)NC1=C(C#N)C(c2ccccc2Cl)c2c(ccc3ccccc23)O1` (stereo not drawn), the growth in the experiment with SR leukemia was 37.1%; in the experiment with RPMI-8226 leukemia it was 55.5%; in the experiment on OVCAR-8 ovarian, 82%; with OVCAR-5 ovarian, 86.3%; with OVCAR-4 ovarian it was 88.8%; with SK-OV-3 ovarian, 85%. In addition, the growth was 46.1% with IGROV1 ovarian; 41.2% with OVCAR-3 ovarian; 74.9% with HS 578T breast; 33.8% with NCI/ADR-RES ovarian; 62.5% in the experiment on T-47D breast; 50% in the experiment on BT-549 breast. Moreover, the growth with MDA-MB-435 melanoma is -11.2% (active); in the experiment with SW-620 colon it was 43%; in the experiment with MCF7 breast, 42.1%; in the experiment on HCT-116 colon, 47.5%; in the experiment on KM12 colon, 51.2%.
In the case of `Cn1cc(-c2csc(-c3cn(CCNC(=O)OC(C)(C)C)c4ccc(F)cc34)n2)c2cccnc21`, the growth in the experiment with SR leukemia was 65.3%; in the experiment with RPMI-8226 leukemia, 34.4%; with OVCAR-8 ovarian, 37.9%; in the experiment on OVCAR-5 ovarian, 95.3%; in the experiment on OVCAR-4 ovarian it was 43.8%; in the experiment with SK-OV-3 ovarian, 96.6%. For the same molecule, the growth in the experiment with IGROV1 ovarian was 49.4%; with OVCAR-3 ovarian, 75.5%; in the experiment on HS 578T breast, 84.3%; with NCI/ADR-RES ovarian it was 43.8%; in the experiment on T-47D breast, 1.12% (active); with BT-549 breast, 65.4%. The growth was 77.6% with MDA-MB-435 melanoma; 88.4% in the experiment with SW-620 colon; 47.3% in the experiment on MCF7 breast; 82.6% with HCT-116 colon; 52.7% in the experiment on KM12 colon.
